Reference: PubChem BioAssay (Tox21)
“And” between values parts separate entries of the source, which are not always exact repeats. Equal entries are not always repeated. Results filed as inconclusive are left out. Entries that show only a call come without a potency. Unmarked numbers belong to inactive results. The source made the active and inactive calls. Calls follow the shape of the dose curve; as a rule, active = well fitted inhibition curve with a large enough effect in the repeat runs; inconclusive = weak or mixed curves; inactive = no such curve, though single readings can be large or run the other way.

Target: Cytochrome P450 3A4 (Homo sapiens) (UniProt P08684)
Assay: Cytochrome P450 Family 3 Subfamily A Member 4 (CYP3A4) small molecule antagonists: luciferase reporter qHTS assay (AID 1671201); also: nearly all actives have a fitted effect of over 50% in size
Details: P450-Glo CYP3A4 enzyme, luciferin luminescence, 1 h; series mostly up to 115 µM; activity change, negative = inhibition: at the top concentration
Excerpt: National Center for Advancing Translational Sciences [NCATS]
U.S. Environmental Protection Agency [EPA]
National Institutes of Environmental Health Sciences [NIEHS]
National Toxicology Program [NTP]
U.S. Food and Drug Administration [FDA]
Cytochrome P450 (CYP) enzymes are membrane-bound hemeproteins that play a key role in metabolism of drugs and xenobiotics. Evaluation of the effect of chemicals on CYP isozymes is useful to minimize the adverse drug reactions and toxicities in drug development process. Tox21 chemicals were tested for their effect on CYP enzyme activities by using P450-Glo (TM) screening systems (Promega Corporation, Madison, WI). These systems provide a luminescent method containing proluciferin substrates and are converted to luciferin products by CYP isozymes. The luciferin products formed are detected with a luciferin detection reagent, and the amount of light produced is proportional to CYP activity. P450-Glo (TM) CYP3A4 screening system (Catalog. No. V9910) was used to detect the compounds that interfere in CYP3A4 activity. The positive control compound used for CYP3A4 assay is ketoconazole (Sigma-Aldrich, St. Louis, MO).
Tox21 Assay Protocol Summary:
Two ul of enzyme-substrate mix was dispensed into medium binding white/solid 1536-well plates (Greiner Bio-One North America Inc., Monroe, NC) using a BioRaptr Flying Reagent Dispenser (FRD, Beckman Coulter, Brea, CA). Compounds dissolved in DMSO and positive control (ketoconazole) were transferred to the assay plates at 23 nl using a Pintool station (Wako, San Diego, CA). The assay plates were incubated at room temperature for 10 min. Then 2 ul of NADPH regeneration solution was added to each well of the assay plates using an FRD and incubated at room temperature for 1 h. The reaction was stopped by adding 4 ul of detection reagent using an FRD and after 20 min incubation at room temperature the luminescence signal was measured using a ViewLux plate reader (Perkin Elmer, Shelton, CT). Data were expressed as relative luminescence units.
Potency is read from the fitted curve at half-maximal effect.

Chain of Cytochrome P450 3A4 (Homo sapiens) (P08684 whole entry, looked up): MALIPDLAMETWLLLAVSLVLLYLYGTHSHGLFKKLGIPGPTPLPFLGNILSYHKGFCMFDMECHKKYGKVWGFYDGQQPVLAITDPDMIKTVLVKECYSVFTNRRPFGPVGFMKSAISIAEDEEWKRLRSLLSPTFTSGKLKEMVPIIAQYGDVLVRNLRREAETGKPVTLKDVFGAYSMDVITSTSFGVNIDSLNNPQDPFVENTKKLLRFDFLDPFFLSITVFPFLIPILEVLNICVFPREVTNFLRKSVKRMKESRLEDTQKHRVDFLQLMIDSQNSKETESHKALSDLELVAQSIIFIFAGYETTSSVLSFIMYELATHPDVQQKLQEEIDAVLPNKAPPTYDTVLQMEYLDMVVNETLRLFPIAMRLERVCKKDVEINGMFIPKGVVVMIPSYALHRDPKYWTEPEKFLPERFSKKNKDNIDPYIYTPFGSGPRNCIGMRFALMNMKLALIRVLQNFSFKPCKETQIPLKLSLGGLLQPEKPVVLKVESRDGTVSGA

SMILES	Potency	activity change, negative = inhibition
CCOc1cc(Oc2ccc(C(F)(F)F)cc2Cl)ccc1[N+](=O)[O-]	inactive	
COC(=O)c1sccc1S(=O)(=O)NC(=O)Nc1nc(C)nc(OC)n1	inactive	
CCC(C)(c1ccc(O)cc1)c1ccc(O)cc1	10 µM (active) and 15.9 µM (active)	
CCOc1cc(C=O)ccc1O	inactive	
Cc1cc(Cl)ccc1OCCCC(=O)O	inactive	
Cc1c(COC(=O)[C@@H]2[C@H](/C=C(\Cl)C(F)(F)F)C2(C)C)cccc1-c1ccccc1		12.4%
CC(C)(c1cc(Cl)c(O)c(Cl)c1)c1cc(Cl)c(O)c(Cl)c1	63.3 µM (active)	
O=P(O)(O)CCCl	inactive	
CCN(N=O)C(N)=O	inactive	
CC(C)c1ccc(CO)cc1	inactive	
O=Cc1ccco1	inactive	
C=CC(=O)OCCO	inactive	
N#CCCCl	inactive	
c1ccc(N=Nc2ccccc2)cc1	inactive	
O=S(=O)(Oc1ccc(Cl)cc1)c1ccc(Cl)cc1	inactive	
CCN(CC)C(=O)/C(Cl)=C(\C)OP(=O)(OC)OC	inactive	
Nc1cccnc1	inactive	
c1ccc(-c2cccc(-c3ccccc3)c2)cc1	inactive	
CC(C)NC(C)C	inactive	
COP(=S)(OC)Oc1ccc([N+](=O)[O-])cc1	17.8 µM (active)	

SMILES	Potency	activity change, negative = inhibition
O=[N+]([O-])c1cccc2ccccc12	inactive	
O=C(NC(=O)c1c(F)cccc1F)Nc1ccc(Cl)cc1	inactive	
COc1ccc(C=O)cc1	inactive	
CC(C)C(=O)OCC(C)(C)C(OC(=O)C(C)C)C(C)C (stereo not given)	inactive	
Oc1cc(Cl)ccc1Oc1ccc(Cl)cc1Cl		10.4% [at 52.9 µM]
O=P(Oc1ccccc1)(Oc1ccccc1)Oc1ccccc1	inactive	
Oc1cc(Cl)c(Cl)cc1Cl	inactive	
CC(C)(C)c1ccccc1O	inactive	
c1ccc(P(c2ccccc2)c2ccccc2)cc1		446%
CCOCN(C(=O)CCl)c1c(C)cccc1CC	inactive	
Nc1ccc(Cl)cc1N	26.2 µM (active) and 5.64 µM (active)	
CCCCNC(=O)n1c(NC(=O)OC)nc2ccccc21	inactive	
O=C(CCl)c1ccccc1	inactive	
CN(C)C(=O)Nc1ccc(Cl)cc1	inactive	
O=C(O)C(F)(F)C(F)(F)C(F)(F)C(F)(F)C(F)(F)C(F)(F)C(F)(F)F	inactive	
CC(C)(OOC(C)(C)c1ccccc1)c1ccccc1		9.13%
CCOC(=O)C(C)OC(=O)c1cc(Oc2ccc(C(F)(F)F)cc2Cl)ccc1[N+](=O)[O-] (stereo not given)	inactive	
CCN(CC)C(=O)SCc1ccc(Cl)cc1	inactive	
Nc1ccc(Cl)c(Cl)c1	32.5 µM (active)	
C#CCOS(=O)OC1CCCCC1Oc1ccc(C(C)(C)C)cc1 (stereo not given)	1.59 µM (active) and 2.83 µM (active)	
